From PubChem BioAssay (NCI)
The panel holds about 83,000 compounds, 20% with a hit somewhere; the sample as a whole holds those more often.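 The endpoint reported here, percent growth, reads 100 for growth as untreated, 0 for no net growth and -100 for all cells dead.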 Activity calls are given as the source filed them. How the source made its calls: active means growth percent below 10; inactive means the rest.

tested on: MDA-MB-468 breast; test: NCI-60 one-dose screen, 48 h (100 = growth as untreated, 0 = no growth, -100 = all killed); conditions: 10 µM unless noted

SMILES | growth
C=C1C(=O)O[C@H]2[C@H]1CC/C(COC(=O)NCCc1ccc(Br)cc1)=C\CC[C@@]1(C)O[C@@H]21 | 4.63% (active)
O=S(=O)(NCCCNc1cc(-c2cn(-c3ccccc3)nc2-c2cccc(O)c2)ccn1)c1ccc(C(F)(F)F)cc1 | 3.04% (active)
C=CCc1cc(OC)c(OC)c(OC)c1 | 91% (inactive)
CCOC(=O)/C=C1\S/C(=N\Nc2cc(=O)[nH]c3ccc(Br)cc23)N(c2ccccc2)C1=O | 56.1% (inactive)
Clc1ccccc1Nc1nnc(-c2ccncc2)s1 | 110% (inactive)
COc1ccc(/C=C(/C(=O)N2CCN(c3ccccc3)CC2)c2cc(OC)c(OC)c(OC)c2)cc1O | 17.6% (inactive)
Cc1cccc(C)c1NC(=O)c1sc2nc3c(cc2c1N)C(=O)CCC3 | 34.3% (inactive)
COc1ccc(C(=O)NC(=O)Nc2ccc3c(c2)NC(=O)/C3=C\c2[nH]c(C)c(C(=O)O)c2C)c(F)c1 | 12.3% (inactive)
CCN(CC)CCC(=O)Nc1ccc(Cn2nnc3c2C(=O)c2nnn(Cc4ccc(NC(=O)CCN(CC)CC)cc4)c2C3=O)cc1 | -66.4% (active)
COc1cc(CNc2ccccc2C(=O)N2CCN(C(=O)c3cc(-c4cc(OC)c(OC)c(OC)c4)n4nc(-c5ccccc5)cc4n3)CC2)cc(OC)c1OC | 23.1% (inactive)
Cc1ccc2c(c1)/C(=N\N=C/c1cn(C(C)C)c3ccccc13)C(=O)N2 | 7.43% (active)
Cc1cc(C)c(C=O)c(C)c1 | 94.1% (inactive)
COc1cc2c(c(OC)c1OC)C(=O)CC(c1cccc(NC(=O)c3ccc(C#N)cc3)c1)O2 (stereo not drawn) | 48.8% (inactive)
